Screens deposited in PubChem by National Center for Advancing Translational Sciences (NCATS).
Most compounds without a hit are left out; they make up all but 11% or so of the library.
AMA1-RON2 inh = inhibitors of Plasmodium falciparum AMA1-RON2 interaction. 360,000 tested, 0.2% active. Potency, µM (highest dose often 58.2 µM), inactives show at the highest dose activity change, negative = inhibition, hits mostly inhibitors. AID 720542. AlphaScreen AMA1-biotinylated RON2 peptide binding;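 note: 0% = vehicle wells and -100% = peptide control; nearly all actives have a fitted effect of over 45% in size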
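AMA1 (3D7) with his tag at 25 nM final met compounds first, then biotinylated RON2 peptide at 25 nM; detection used donor plus acceptor beads, 10 µg/mL apiece, read by AlphaScreen after 30 min at room temperature.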
Pf growth 96h = P. falciparum growth inhibition at 96 hours; P. falciparum luciferase reporter growth, 96 h; Potency, µM (highest dose often 28.7 µM), without a hit: at the top dose activity change, negative = inhibition, most hits filed as inhibitors; 320,000 tested, 6.9% active; AID 504834; note: % is set by controls: 0 for no effect and ±100 for the full control effect
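Delayed-death screen, second-generation endpoint: infected erythrocytes, 2% hematocrit, 0.05% parasitemia final; 96 hours at 37 C, 5% CO2; luciferase detection reagent; luminescence decrease equals reduced growth.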
NS1 function inh = inhibitors of influenza NS1 protein function; Potency, µM (highest dose often 46.1 µM), for the others: top-dose activity, positive = more growth; 270,000 tested, 0.4% active; AID 2326; calls by dose curve; note: actives are rising curves; nearly all actives have a fitted effect of over 50% in size
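Growth recovery, yeast-based: influenza A NS1 expressed in S. cerevisiae causes slow growth, and suppressors are detected by OD600. The parent strain without NS1 is used as positive control.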
Pf growth 48h = P. falciparum growth inhibition at 48 hours (one generation); Potency, µM (top dose mostly 28.7 µM), without a hit: at the highest dose activity change, negative = inhibition, usual class: inhibitors; AID 504832; P. falciparum luciferase growth in erythrocytes, 48 h; 310,000 tested, 5.9% active; note: % is set by controls: 0 for no effect and ±100 for the full control effect
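A one-generation exposure of luciferase-tagged malaria parasites in RPMI 1640/Albumax erythrocyte culture, 37 C and 5% CO2. Inhibition is inferred from decreased luminescence after adding detection reagent.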
Sm TGR block = inhibitors of Schistosoma mansoni thioredoxin glutathione reductase | purified TGR, DTNB reduction, TNB absorbance 405 nm | 360,000 tested, 3% active | Potency, µM (titrated, usually from 114 µM), for the others: at the highest dose activity change, negative = inhibition, actives largely listed as inhibitors | AID 485364; note: % is set by controls: 0 for no effect and ±100 for the full control effect; nearly all actives have a fitted effect of over 60% in size
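Kinetic colorimetric format: TGR-catalysed, NADPH-driven DTNB reduction monitored via TNB absorbance. Enzyme dispensed at 20 nM; compound exposure 15 min at room temperature before reaction start.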
The depositor's hits bear a star; ? = inconclusive; . = no result shown; [ ] = another dose, or the depositor's remark. Unless noted, calls come from the whole dose curve; as a rule, active = well fitted curve in the direction sought with a large enough effect; inconclusive = small, poorly fitted or top-dose-only effect, or another doubt; inactive = no such curve, though single readings can be large; an effect the other way counts as inactive or inconclusive. Potency is the fitted concentration of half-maximal effect.

SMILES | AMA1-RON2 inh | Pf growth 96h | NS1 function inh | Pf growth 48h | Sm TGR block
COc1ccccc1NC(=O)Nc1ccc(S(=O)(=O)Nc2onc(C)c2C)cc1 | -10.8% | 13.5% | . | -7.7% | -23.6%
Cc1c(C(=O)NCCc2ccccc2)oc2ccccc12 | 12.9% | -8.9% | -33.1% | 245.0% | 4.9%
COc1cc(/C=N/NC(=O)CC23CC4CC(CC(C4)C2)C3)cc(Br)c1OCC(=O)N(C)C | -10.2% | ? | 24.3% | 13.1µM* | -1.2%
c1ccc(-c2cn(C[C@H]3CC[C@H](Cn4cc(-c5ccccn5)nn4)O3)nn2)nc1 | 1µM* | -28.0% | 22.5% | ? | -7.3%
O=C(N=Nc1c(O)[nH]c2ccc(F)cc12)C1COc2ccccc2O1 (centres undefined) | -7.7% | 104.5% | 2.2% | -0.1% | -5.1%
CC(=O)Cn1ncc(Br)c(Br)c1=O | -5.6% | -8.0% | -6.1% | ? | .
CCOC(=O)c1sc(=S)n(-c2ccc(C)cc2)c1SC | -6.8% | 0.465µM* | 14.6% | 1.17µM* | 1.2%
COC(=O)CN1C(c2ccc(OC)cc2)=Nc2ccc(Cl)cc2C1c1ccccc1 (centres undefined) | 13.8% | 10.4µM* | 4.3% | 14.7µM* | -14.4%
COc1ccc(C2=C(C)C(N3CCC(C(=O)NCc4ccc(C)o4)CC3)=NS2(=O)=O)cc1 | . | . | . | . | -16.2%
Cc1ccc(S(=O)(=O)N2CCCCC2)cc1NC(=O)CN1CC=C(c2ccccc2)CC1 | 1.9% | 10.4µM* | 13.7% | ? | 1.5%
C=CCSc1nc2sc(C)c(C)c2c(=O)n1CC=C | 21.5% | -27.2% | 0.5% | ? | 15.8µM*
Cc1ccc(-n2cc(CN3CCNC(=O)CC3)c(-c3cccc(C)c3)n2)cc1 | -9.7% | -20.9% | -6.7% | ? | -3.5%
O=C(CNC(=O)OCc1ccccc1)NC1CCCCCCC1 | -4.6% | 18.5% | -19.5% | 7.4% | 0.6%
Cc1nc(Nc2ccc(F)cc2)[nH]c(=O)c1CCC(C)C | 2.0% | . | -106.1% | 5.86µM* | -12.5%
CCOC(=O)C1CCCN(C(=O)c2ccc(CS(=O)(=O)c3ccc(C)cc3)o2)C1 (centres undefined) | 0.0% | ? | 6.3% | . | 20µM*
Cc1ccc2nc(-c3cccc(-c4cccc(Cl)c4)c3)c(NCc3ccccc3)n2c1 | -3.8% | 10.4µM* | . | 7.38µM* | 3.0%
CCN(CC(=O)NCc1ccc(F)cc1)C(=O)/C=C/c1cccs1 | 12.0% | 0.3% | . | 4.0% | 3.8%
Cc1c(C(=O)Nc2nccs2)oc2c(Cl)cccc12 | 129.0% | ? | . | ? | 0.8%
Cc1nn(C(=O)c2cccc(F)c2)c(C)c1S(=O)(=O)N1CCCCCC1 | . | . | . | . | -3.0%
Cc1nc(=O)c(-c2ccccc2)c(C)n1-c1ccc(C(=O)O)cc1 | -0.3% | 1.65µM* | -3.8% | -22.7% | -15.3%
CN(C(=O)C1CCN(S(=O)(=O)c2ccccc2[N+](=O)[O-])CC1)C1CCCCC1 | -24.6% | . | . | . | .
Cc1ccccc1-c1nc(CS(=O)(=O)CC(=O)NC2CCCC2)c(C)o1 | 5.2% | 17.6% | -11.2% | 7.3% | 39.8µM*
Cc1ccccc1-n1c(SCC(=O)Nc2ccccc2)nc2nc3c(cc2c1=O)CCCC3 | -4.5% | 45.8% | ? | ? | -1.6%
Cc1ccc(S(=O)(=O)N(C)C)cc1NC(=O)c1ccccc1SCC(=O)N1CCCC1 | 70.0% | ? | . | ? | -0.2%
O=[N+]([O-])c1ccc(/C=N/Nc2nc(N3CCCC3)nc(N3CCCC3)n2)o1 | 54.6% | 10.4µM* | -8.4% | . | -35.6%
SMILES | AMA1-RON2 inh | Pf growth 96h | NS1 function inh | Pf growth 48h | Sm TGR block
CC(C)=CC(=O)Nc1ccccc1C(N)=O | 6.7µM* | -23.3% | -4.1% | 10.8% | -0.2%
Cc1ccc(S(=O)(=O)N2CCCCC2)cc1NC(=O)CNc1ccccc1N1CCCC1=O | -4.2% | ? | . | 13.1µM* | -4.1%
NC(=O)C1CCN(c2nc(C3CC3)nc3c2nnn3Cc2ccccc2Cl)CC1 | -2.0% | -7.8%[5.75 µM] | -9.1% | ? | -8.2%
Cc1ccc2c(CN3CCN(S(=O)(=O)/C=C/c4ccccc4)CC3)cc(=O)oc2c1 | -2.5%[11.6 µM] | 9.28µM* | ? | ? | -2.8%
O=C1c2cccc3cccc(c23)N1Cc1cccc(F)c1 | 137.2% | ? | -31.7% | -37.5% | -1.4%
CCC1CCC(C(=O)NC(CCSC)C(=O)NCCN(CC(C)C)CC(C)C)CC1 (centres undefined) | 2.7% | 14.7µM* | . | -25.6% | 0.6%
O=C1NC(=S)N(c2ccccc2)C(=O)/C1=C/c1ccco1 | 8.91µM* | -12.4% | ? | 16.1% | 14.1µM*
COc1ccc(-c2cc(=O)oc3cc(OCc4nn[nH]n4)ccc23)cc1 | -2.9% | 4.65µM* | -16.2% | 37.2% | 1.2%
CCCOc1ccc(N2C(=O)CC(N3CCN(c4ccccc4OC)CC3)C2=O)cc1 (centres undefined) | -9.9% | -4.7% | -33.1% | . | 50.1µM*
Oc1ccc2c(c1)C1CCCC1(N1CCOCC1)O2 (centres undefined) | -2.5% | ? | 15.5% | 12.6% | 28.2µM*
Cc1ccc(C(c2nnnn2C2CCCC2)N2CCN3CCCC3C2)cc1 (centres undefined) | -10.2% | 8.4% | -3.8% | ? | -16.9%
COc1ccc(/C=C2\CCCC(C(=O)C(F)(F)F)=C2O)cc1OC | . | ? | . | 0.0% | 31.6µM*
C/C(=N\NC(=O)c1nnn(-c2nonc2N)c1CSc1ccc(C)cc1)c1ccco1 | 37.8% | 36.6% | 3.0% | 40.6% | -19.1%
COc1ccccc1N1CCN(CC(=O)c2ccc3ccn(C(C)=O)c3c2)CC1 | 18.3% | 170.6% | 1.6% | . | 25.1µM*
CC(=O)C1=C(O)CC(c2ccccc2)CC1=NCCc1c(C)[nH]c2ccccc12 (centres undefined) | -2.1% | -27.4% | -7.8% | 7.38µM* | 0.1%
O=C(CCS(=O)(=O)c1cccc2nonc12)NC1CCCCCC1 | 4.6% | -13.3% | -4.4% | 7.3% | 44.7µM*
Nc1nonc1-c1nc2ccccc2n1CC(=O)Nc1ccccc1 | -26.9% | 37.8% | ? | 9.3% | -1.5%
Cc1cc(C)c(S(=O)(=O)/N=C2/C=C(SCC(=O)O)C(=O)c3ccccc32)cc1C | -14.9% | 9.6% | . | 11.7µM* | 3.55µM*
O=C(NCCCN1CCCC1=O)c1ccc(Cl)c(S(=O)(=O)N2CCCCC2)c1 | 7.9% | 5.22µM* | . | 8.28µM* | -8.4%
CCc1ccccc1NC(=O)CCCSc1nc(-c2ccco2)cc(C(F)(F)F)n1 | . | . | . | . | -0.5%
CC1(C(=O)O)CCC(C(=O)NNC(=O)c2ccccc2Cl)C1(C)C (centres undefined) | 16.8% | . | . | . | .
O=C(NCCCN1CCN(c2ccccc2F)CC1)c1sc2ncccc2c1-n1cccc1 | . | . | . | . | -33.8%
CCc1noc(C)c1C(=O)Nc1nc(-c2ccc(OC)c(OC)c2)cs1 | -22.5% | 10.4µM* | . | ? | -6.8%
O=C(NC1CCCc2ccccc21)C1CCC(CNc2c(N3CCOCC3)c(=O)c2=O)CC1 (centres undefined) | 2.8% | 10.4µM* | -8.6% | 20.4% | -15.0%
CN(C(=O)c1ccc(C#N)cc1)c1nnc(-c2cnccn2)s1 | 12.3% | 92.1% | -78.9% | 0.2% | 4.4%
